What was measured:
Format in all cases: functional
Plasmodium falciparum [1] = test: GSK_TCMDC: Inhibition of Plasmodium falciparum 3D7 in whole red blood cells, using parasite LDH activity as an index of growth. Test compounds present at 2uM
Plasmodium falciparum [2] = test: GSK_TCMDC: Inhibition of Plasmodium falciparum Dd2 in whole red blood cells, using parasite LDH activity as an index of growth. Test compounds present at 2uM
HepG2 = test: GSK_TCMDC: Percent inhibition of human HepG2 cell line. Test compounds present at 10uM.

COc1ccc(C=NN=c2cc(C)[nH]c3ccccc23)c(OC)c1
Inhibition (Plasmodium falciparum [1]): 100%
Inhibition (Plasmodium falciparum [2]): 94%
Inhibition (HepG2): 24%

COc1ccc(CCN(C)CCOc2ccc(NC(=O)c3cccc4c(=O)c5cc(SC)ccc5[nH]c34)cc2)cc1OC
Inhibition (Plasmodium falciparum [1]): 97%
Inhibition (Plasmodium falciparum [2]): 82%
Inhibition (HepG2): 52%

Cc1ccccc1C1CCN(C2CCC(NC(=O)c3ccc(-c4cc(C(F)(F)F)nn4C)s3)CC2)CC1 (centres undefined)
Inhibition (Plasmodium falciparum [1]): 98%
Inhibition (Plasmodium falciparum [2]): 68%
Inhibition (HepG2): 42%
